Source: PubChem BioAssay
Calls of active or inactive are those of the source.

Experiments:
[1] = molecular target: Albumin (Bos taurus) (UniProt P02769); experiment: bovine serum albumin binders on microarray, profiling panel, artefact control for SMM control protein annotation, biochemical, small-molecule microarray, Alexa647 label, 635/667 nm fluorescence (AID 1118); conditions: BSA-A647 binding, fluorescence 635 nm, higher = more signal;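 further: score merges 667 nm emission intensity and signal-to-noise per printed compound spot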
Chain of Albumin (Bos taurus) (P02769 whole entry, looked up): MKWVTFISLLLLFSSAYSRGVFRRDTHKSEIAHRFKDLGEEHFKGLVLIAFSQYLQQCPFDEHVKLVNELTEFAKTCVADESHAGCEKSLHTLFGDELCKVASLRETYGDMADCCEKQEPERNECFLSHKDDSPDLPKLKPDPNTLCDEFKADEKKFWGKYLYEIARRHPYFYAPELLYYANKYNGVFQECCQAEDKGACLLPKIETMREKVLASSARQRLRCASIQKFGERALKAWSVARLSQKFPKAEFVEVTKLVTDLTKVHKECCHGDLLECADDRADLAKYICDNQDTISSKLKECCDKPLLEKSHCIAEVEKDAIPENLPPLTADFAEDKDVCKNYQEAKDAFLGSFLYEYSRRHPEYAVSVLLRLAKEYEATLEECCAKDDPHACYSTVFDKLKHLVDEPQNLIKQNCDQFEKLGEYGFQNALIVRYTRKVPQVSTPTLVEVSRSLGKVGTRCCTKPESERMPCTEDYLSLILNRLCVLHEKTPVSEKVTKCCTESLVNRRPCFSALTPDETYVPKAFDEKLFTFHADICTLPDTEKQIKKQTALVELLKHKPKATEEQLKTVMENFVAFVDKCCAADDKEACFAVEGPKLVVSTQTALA

[2] = small-molecule microarray binders of probe aXIP, primary screen, biochemical, NeuroSMM set, 635/667 nm fluorescence (AID 1119); conditions: higher = more signal, called active from +8 up or from −8 down;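 further: probe is the protein aXip251-270 applied at 1 µg/mL to compound-printed slides; binding of probe to printed compounds measured as 667 nm fluorescence plus signal to noise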
[3] = small-molecule binders of probe aNOTCH3, primary screen, biochemical, small-molecule microarray, 635/667 nm fluorescence (AID 1120); conditions: higher = more signal;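 further: probe is a biotin-tagged antibody raised against NOTCH3 rather than NOTCH3 protein; score merges spot fluorescence near 667 nm with spot signal to noise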
[4] = small-molecule binders of probe aNOTCH2, primary screen, biochemical, small-molecule microarray, 635/667 nm fluorescence (AID 1121); conditions: higher = more signal;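 further: score merges feature fluorescence read at 667 nm with its signal to noise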
[5] = molecular target: Carbonic anhydrase 2 (Homo sapiens) (UniProt P00918); experiment: CAII small-molecule binders, profiling panel, biochemical, small-molecule microarray, Alexa647-labelled CAII (AID 1122); conditions: CAII-A647 binding fluorescence, higher = more signal
[6] = COS7 lysate on small-molecule microarray, probe aHis, 635 nm (AID 1123); conditions: COS7 cell lysate, fluorescence, higher = more signal;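 further: z-score combines 667nm fluorescence intensity with signal-to-noise per printed compound spot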
[7] = compound binding in COS7 lysate, probe aLAP1, primary screen, cell lysate, small-molecule microarray (AID 1124); conditions: probe aLAP1, fluorescence, higher = more signal;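 further: lysate comes from COS7 cells expressing LAP1 and is applied at 0.3 µg/mL; score merges spot fluorescence near 667 nm with signal-to-noise over triplicate slides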
[8] = system: Sam68 (KHDRBS1); experiment: Sam68 small-molecule binders, primary screen, biochemical, small-molecule microarray, 635 nm fluorescence (AID 1125); conditions: small-molecule microarray binding, higher = more signal;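 further: score merges 667 nm channel intensity with signal to noise over triplicate slides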
[9] = system: Chordin-like protein 2 (CHRDL2); experiment: CHRDL2 small-molecule binders, primary screen, biochemical, small-molecule microarray, 635 nm fluorescence (AID 1126); conditions: small-molecule microarray binding, fluorescence 635 nm; higher = more signal;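 further: printed compound slides probed with Chrdl2 protein at 4 µg/mL for 1 h at 4 C; score merges 667 nm emission intensity with signal to noise over three replicate slides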
[10] = molecular target: Concanavalin-A (Canavalia ensiformis) (UniProt P02866); experiment: ConA small-molecule binders, primary screen, artefact control for SMM control protein annotation, biochemical, small-molecule microarray, Alexa647 label, 635 nm (AID 1127); conditions: ConA-A647 binding fluorescence, higher = more signal;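 further: z combines 667 nm emission intensity with signal-to-noise across three replicate slides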
Chain of Concanavalin-A (Canavalia ensiformis) (P02866 whole entry, looked up): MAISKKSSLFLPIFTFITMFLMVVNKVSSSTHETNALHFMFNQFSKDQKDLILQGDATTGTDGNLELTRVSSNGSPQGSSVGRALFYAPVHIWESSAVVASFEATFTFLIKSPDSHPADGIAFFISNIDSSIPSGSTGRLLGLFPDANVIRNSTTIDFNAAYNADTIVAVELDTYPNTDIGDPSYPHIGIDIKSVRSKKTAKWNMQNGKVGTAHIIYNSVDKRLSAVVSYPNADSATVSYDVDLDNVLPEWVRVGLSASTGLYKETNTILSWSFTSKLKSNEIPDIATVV

[11] = anti-His antibody binders, primary screen, artefact control for SMM control protein annotation, biochemical, small-molecule microarray, 635 nm fluorescence (AID 1128); conditions: anti-His Alexa647 antibody binding, higher = more signal;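 further: score merges feature fluorescence with signal-to-noise for each printed compound spot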
[12] = system: Human papillomavirus type 1a E7 protein (residues 1-88); experiment: HPV1a E7 small-molecule binders, primary screen, biochemical, small-molecule microarray, residues 1-88, 635 nm (AID 1129); conditions: small-molecule microarray binding, fluorescence 635 nm; higher = more signal
[13] = molecular target: Focal adhesion kinase 1 (Homo sapiens) (UniProt Q05397); experiment: small-molecule microarray binders of FAK, primary screen, biochemical, 635/667 nm fluorescence, BSA, DTT (AID 1130); conditions: PTK2 binding, 635 nm fluorescence, higher = more signal;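 further: composite of spot emission at 667 nm and signal to noise over triplicate slides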
Chain of Focal adhesion kinase 1 (Homo sapiens) (Q05397 whole entry, looked up): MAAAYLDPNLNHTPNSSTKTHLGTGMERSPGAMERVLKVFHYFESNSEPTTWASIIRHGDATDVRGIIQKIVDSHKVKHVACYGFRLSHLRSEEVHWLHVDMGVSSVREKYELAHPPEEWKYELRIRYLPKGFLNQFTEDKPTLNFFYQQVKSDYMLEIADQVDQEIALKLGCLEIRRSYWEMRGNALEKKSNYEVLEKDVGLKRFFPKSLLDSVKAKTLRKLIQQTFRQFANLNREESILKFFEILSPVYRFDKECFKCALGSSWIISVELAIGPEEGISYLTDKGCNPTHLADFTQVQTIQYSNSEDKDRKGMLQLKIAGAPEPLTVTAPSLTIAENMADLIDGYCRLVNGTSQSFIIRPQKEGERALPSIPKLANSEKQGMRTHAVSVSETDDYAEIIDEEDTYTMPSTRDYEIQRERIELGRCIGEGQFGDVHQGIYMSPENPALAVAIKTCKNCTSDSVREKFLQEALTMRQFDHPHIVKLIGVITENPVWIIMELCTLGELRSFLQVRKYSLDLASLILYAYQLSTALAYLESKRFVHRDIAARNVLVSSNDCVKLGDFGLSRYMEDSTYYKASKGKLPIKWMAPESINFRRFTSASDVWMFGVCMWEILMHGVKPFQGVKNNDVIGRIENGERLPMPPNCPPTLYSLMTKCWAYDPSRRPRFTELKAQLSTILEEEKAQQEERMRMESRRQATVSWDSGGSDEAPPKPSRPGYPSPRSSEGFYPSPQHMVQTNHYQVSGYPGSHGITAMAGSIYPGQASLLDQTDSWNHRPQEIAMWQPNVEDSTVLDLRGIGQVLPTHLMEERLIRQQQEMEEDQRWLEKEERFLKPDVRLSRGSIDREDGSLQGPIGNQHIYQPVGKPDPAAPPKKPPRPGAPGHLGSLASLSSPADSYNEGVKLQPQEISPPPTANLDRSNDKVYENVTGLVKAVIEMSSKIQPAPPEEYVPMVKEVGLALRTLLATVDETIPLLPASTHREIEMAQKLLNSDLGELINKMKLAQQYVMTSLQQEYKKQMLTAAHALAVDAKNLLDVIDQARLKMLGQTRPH

[14] = system: Fibrinogen (Alexa647-labelled); experiment: fibrinogen binders on compound microarrays, profiling panel, artefact control for SMM control-protein annotation, biochemical, small-molecule microarray, 635/667 nm fluorescence (AID 1131); conditions: fibrinogen-A647 binding fluorescence, higher = more signal;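 further: z-score merges 667 nm fluorescence with per-spot signal-to-noise over triplicate slides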
[15] = molecular target: Follistatin (Homo sapiens) (UniProt P19883); experiment: follistatin binders on small-molecule microarrays, primary screen, biochemical, small-molecule microarray, 635/667 nm fluorescence (AID 1132); conditions: FST binding, 635 nm fluorescence, higher = more signal
Chain of Follistatin (Homo sapiens) (P19883 whole entry, looked up): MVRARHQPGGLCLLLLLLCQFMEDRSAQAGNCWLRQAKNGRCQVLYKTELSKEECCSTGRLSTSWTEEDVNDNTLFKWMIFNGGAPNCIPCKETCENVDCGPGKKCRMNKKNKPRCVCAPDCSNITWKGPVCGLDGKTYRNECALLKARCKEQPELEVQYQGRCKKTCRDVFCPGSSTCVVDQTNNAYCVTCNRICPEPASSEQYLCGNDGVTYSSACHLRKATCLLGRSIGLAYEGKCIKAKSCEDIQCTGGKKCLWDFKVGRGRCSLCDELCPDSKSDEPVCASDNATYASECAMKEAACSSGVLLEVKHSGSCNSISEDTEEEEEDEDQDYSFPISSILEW

[16] = molecular target: Fibroblast growth factor 2 (Homo sapiens) (UniProt P09038); experiment: FGF2 binders on small-molecule microarrays, primary screen, biochemical, small-molecule microarray, 635/667 nm fluorescence (AID 1133); conditions: small-molecule microarray binding, FGF2, fluorescence 635/667; higher = more signal
Chain of Fibroblast growth factor 2 (Homo sapiens) (P09038 whole entry, looked up): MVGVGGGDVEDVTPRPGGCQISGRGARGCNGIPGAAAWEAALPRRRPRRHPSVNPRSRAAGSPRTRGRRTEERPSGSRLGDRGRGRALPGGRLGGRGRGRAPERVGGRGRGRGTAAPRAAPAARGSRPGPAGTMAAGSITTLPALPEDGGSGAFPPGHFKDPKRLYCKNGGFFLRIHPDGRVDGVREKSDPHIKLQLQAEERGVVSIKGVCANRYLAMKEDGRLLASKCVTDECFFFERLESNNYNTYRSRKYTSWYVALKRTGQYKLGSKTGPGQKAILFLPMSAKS

[17] = mitochondrial membrane potential change in A549 cells, profiling panel, cell-based, JC-1 fluorescence, basal, 24 h, 100 nL (AID 1138); conditions: higher = more signal;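 further: A549 lung adenocarcinoma cells under basal conditions with no added stimulus; test concentration not given here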
[18] = system: Lefty1; experiment: Lefty1 binders on small-molecule microarrays, primary screen, biochemical, small-molecule microarray, 635/667 nm fluorescence (AID 1139); conditions: small-molecule microarray binding, fluorescence 635/667; higher = more signal
[19] = system: wheat germ agglutinin (Triticum aestivum), Alexa647-labelled; experiment: wheat germ agglutinin binders on compound microarrays, profiling panel, artefact control for SMM control-protein annotation, biochemical, small-molecule microarray, 635/667 nm fluorescence (AID 1140); conditions: WGA-A647 binding, 635 nm fluorescence, higher = more signal;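 further: score merges 667 nm feature emission with signal to noise over triplicate slides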
[20] = molecular target: Luciferin 4-monooxygenase (Photinus pyralis) (UniProt P08659); experiment: firefly luciferase enzyme inhibitors, primary screen, biochemical, luminescence, purified enzyme, 2006 set (AID 1141); conditions: SteadyGlo luminescence, 30 min, higher = more signal, called active from +8 up or from −8 down;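 further: cell-free assay with purified firefly luciferase at 100 ng per well in PBS; test concentration not given here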
Chain of Luciferin 4-monooxygenase (Photinus pyralis) (P08659 whole entry, looked up): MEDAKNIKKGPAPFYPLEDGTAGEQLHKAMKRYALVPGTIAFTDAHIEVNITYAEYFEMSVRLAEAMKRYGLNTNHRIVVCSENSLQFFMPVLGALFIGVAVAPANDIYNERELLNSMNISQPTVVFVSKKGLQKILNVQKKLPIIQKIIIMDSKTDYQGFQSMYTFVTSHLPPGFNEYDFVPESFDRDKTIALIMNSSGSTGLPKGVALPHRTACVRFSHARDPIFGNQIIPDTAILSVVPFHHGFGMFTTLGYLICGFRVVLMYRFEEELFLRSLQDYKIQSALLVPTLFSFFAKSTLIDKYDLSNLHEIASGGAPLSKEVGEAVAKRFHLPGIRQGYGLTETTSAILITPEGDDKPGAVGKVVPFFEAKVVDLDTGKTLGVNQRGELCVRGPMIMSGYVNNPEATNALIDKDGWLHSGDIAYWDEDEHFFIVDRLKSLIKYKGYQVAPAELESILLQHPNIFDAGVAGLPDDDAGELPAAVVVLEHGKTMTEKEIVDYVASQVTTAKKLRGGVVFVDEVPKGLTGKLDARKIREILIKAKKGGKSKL

SMILES | composite z-score [1] | composite Z-score [2] | composite z-score [3] | composite z-score [4] | composite z-score [5] | composite z-score [6] | composite z-score [7] | composite z-score [8] | composite z-score [9] | composite z-score [10] | composite z-score [11] | composite z-score [12] | composite z-score [13] | composite z-score [14] | composite z-score [15] | composite z-score [16] | z-score [17] | composite z-score [18] | composite z-score [19] | z-score [20]
CC(=O)OC[C@H]1O[C@H](CC=NOC(C)CN2CCCc3nc(C)c(C)cc32)C=C[C@@H]1OC(C)=O (stereo not given in full) | -0.0846 | 1.01 (inactive) | 0.0591 | 0.0032 | 0.0124 | 0.0855 | 0.53 | 1.2 | 1.15 | -0.152 | 1.42 | 0.507 | 0.246 | 0.145 | 0.803 | 0.684 | -0.221 | 0.947 | -0.0862 | 0.767 (inactive)
Cc1cc(C)c(-c2cc([C@H](C)ON=C[C@@H](C)[C@H](OCc3ccccc3)C(C)C)on2)c(C)c1 | -0.365 | 0.687 (inactive) | -0.061 | -0.185 | -0.206 | -0.244 | -0.637 | -0.686 | -0.11 | -0.412 | -0.781 | -1.04 | 0.0063 | -1.82 | -0.158 | 0.133 | 1.18 | 0.116 | 0.528 | 0.82 (inactive)
CC(=O)OC[C@H]1O[C@@H](ON=C2[C@H]3CCn4c(=O)n(-c5ccccc5)c(=O)n4[C@H]3[C@H](O)[C@@H]3O[C@H]23)[C@H](OC(C)=O)[C@@H](OC(C)=O)[C@@H]1OC(C)=O | 0.0931 | 0.0029 (inactive) | 0.086 | -0.186 | 0.541 | 1.09 | 0.0273 | 1.07 | 0.544 | 0.339 | 1.66 | 0.894 | -0.144 | 0.8 | 0.419 | 0.431 | 0.188 | 0.413 | 0.169 | 0.939 (inactive)
C[C@@H]1C=CCC(=O)OC[C@H](C)C(=O)N[C@@H](Cc2ccccc2)C(=O)OC1 | -0.568 | 0.398 (inactive) | -0.133 | -0.0995 | -0.187 | -0.355 | 0.552 | -0.124 | 0.981 | 0.12 | -0.044 | -0.203 | -0.0171 | 0.0608 | 0.927 | 0.589 | -0.00638 | 0.432 | 0.0031 | -0.0028 (inactive)
CC(CCN1CCCc2nc(C)c(C)cc21)=NO[C@H](C)c1cn([C@H](CO)Cc2ccccc2)nn1 | 0.177 | 0.271 (inactive) | 0.159 | -0.112 | 0.236 | 0.497 | 0.0249 | 1.28 | 0.618 | -0.113 | 0.906 | 0.474 | 0.402 | 0.166 | 0.564 | 0.559 | -0.776 | 0.931 | 0.108 | 0.0837 (inactive)
C=CC[C@@H]1C=C[C@H](Oc2ccc(C)cc2)[C@@H](COC(=O)NCc2cccc3ccccc23)O1 | 0.427 | 0.339 (inactive) | -0.0328 | -0.127 | 0.023 | 0.502 | -0.106 | -0.256 | 0.338 | -0.749 | 1.21 | 0.703 | 0.433 | 0.216 | 0.285 | 0.07 | 1.34 | 0.574 | 0.115 | -0.0167 (inactive)
CC(CCN1CCCc2nc(C)c(C)cc21)=NOC[C@@H](C)[C@H](OCc1ccccc1)C(C)C | -0.453 | 0.081 (inactive) | -0.0918 | -0.0878 | -0.358 | 0.816 | -0.432 | -0.818 | -0.621 | -0.691 | 2.52 | -0.703 | -0.0748 | -0.9 | -0.516 | -0.165 | 1.37 | 0.241 | -0.606 | -1.14 (inactive)
COC(=O)C1=C(C)N(Cc2ccccc2)C2=C3C(=O)OCC[C@@H]3[C@@](O)(C(=O)OC)C(=O)N2[C@@H]1c1ccccc1 | -0.0298 | -0.135 (inactive) | 0.0182 | -0.14 | -0.085 | 0.132 | -0.186 | -0.0394 | 0.487 | 0.325 | 0.0356 | 0.0787 | 0.19 | 0.332 | 0.384 | 0.402 | 1.48 | 0.836 | 0.0974 | -0.653 (inactive)
C#CCCCON=C1C[C@@H](O)[C@@H](O)[C@@H]2[C@@H]3C(=O)N(C[C@@H]4CCCO4)C(=O)[C@@H]3CC[C@@H]12 | 0.211 | -0.294 (inactive) | -0.047 | -0.0614 | 0.406 | 0.31 | 0.221 | 0.254 | 0.264 | 0.842 | 0.265 | 0.439 | -0.14 | 0.527 | 0.378 | 0.222 | 0.441 | 0.554 | 0.553 | -0.106 (inactive)
